Entries with a potency or affinity are not part of this list.
Legend:
Klebsiella pneumoniae = settings: Concentration 20 uM; ASSAY_TEST Inhibition of Bacterial Growth; detection method Absorption (OD600); MEDIA CAMHB; plate type 384well; NBS; CORNING #3640; time 18 hr
Candida albicans = settings: 20 µM
Cryptococcus neoformans = settings: Concentration 20 uM; ASSAY_TEST Inhibition of Fungal Growth; detection method Resazurin; Absorption (OD600-OD570); plate type 384well; NBS; CORNING #3640

| Compound | Inhibition (Klebsiella pneumoniae) | Inhibition (Candida albicans) | Inhibition (Cryptococcus neoformans) |
| --- | --- | --- | --- |
| Cc1nn(Cc2ccccc2)c(Cl)c1C(=O)NC1CCCCCC1 | 0.72% | 5.99% | -4.17% |
| Nc1c2c(nc3sc4c(c13)CCCC4)CCCC2 | 3.88% | 0.42% | -9.94% |
| CC(=O)Oc1ccccc1C(=O)Nc1ncc([N+](=O)[O-])s1 [NITAZOXANIDE] | 13.55% | 26.7% | 17.15% |
| CC1(C)OB(O)c2ccc(C3=NOC(c4cc(Cl)c(F)c(Cl)c4)(C(F)(F)F)C3)cc21 (stereo not given) | 23.09% | 3.03% | -7.16% |
| Cc1cc(C2=NOC(c3cc(Cl)c(F)c(Cl)c3)(C(F)(F)F)C2)ccc1C(=O)NCc1ccc2c(c1)C(C)(C)OB2O (stereo not given) | 14.68% | 4.25% | -8.68% |
| Cc1cccc(C(=O)Nc2ccnc(N(C)C3CCN(CC(C)C)CC3)c2)c1 | 8.58% | 4.57% | -6.76% |
| CNCCC(Oc1ccc(C(F)(F)F)cc1)c1ccccc1 (stereo not given) [FLUOXETINE] | 7.93% | 1.88% | 2.51% |
| CO[C@@H](C(=O)N1Cc2[nH]nc(NC(=O)c3ccc(N4CCN(C)CC4)cc3)c2C1)c1ccccc1 [DANUSERTIB] | 10.18% | 3.17% | -4% |
| Cc1nn(C)c(C)c1NS(=O)(=O)c1c(Cl)cc(-c2ccnc(N3CCNCC3)c2)cc1Cl | 16.22% | 6.45% | -5.82% |
| CO[C@@H]1CN(c2ccc(C#CC3(O)CN4CCC3CC4)c(Cc3ccccc3)n2)C[C@H]1O (stereo not given in full) | 0.81% | 1.57% | 0.17% |

Source: ChEMBL document CHEMBL4513149, “CO-ADD screening of MMV (CH) - MMV compounds” (2021)
